# The full ranking holds about 33,000 sequences; the median of “normalized occupancy” is about 0.075, and the highest 2% start at about 0.095. The sample as a whole holds a higher share of the highest values than the screen did.
# Target: MaxL homodimer (Homo sapiens, UniProt P61244 1-160)
# Test: universal protein-binding microarray (PBM); PBS-based mixture, 10 nM His-tagged protein dimer, 2% milk, 200 ng/uL BSA, 50 ng/uL salmon testes DNA, 0.02% TX-100; detection with Alexa 488 anti-His antibody;; high values mean tight binding
# Conditions: protein: recombinant; tags: C-terminal His-tag (pET21a); chain copies: 2; dsDNA, one strand shown
# Method in brief: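 Arrays of the 'all 10-mer' universal design (Agilent 4 x 44 K) were exposed to 10 nM His-tagged protein dimer, stained with 10 ng/μL fluorophore-conjugated anti-His antibody and read on a GenePix 4400A to give a fluorescence intensity for each 8-mer. Binding occupancy is each intensity divided by the highest-ranked intensity.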
# Chain of MaxL homodimer (P61244 whole entry): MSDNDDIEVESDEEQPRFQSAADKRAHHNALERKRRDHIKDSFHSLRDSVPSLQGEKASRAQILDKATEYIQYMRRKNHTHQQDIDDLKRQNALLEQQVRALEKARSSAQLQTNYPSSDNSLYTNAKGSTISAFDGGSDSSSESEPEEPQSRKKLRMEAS
row,Sequence,binding signal
1,AATGTATC,0.0876 normalized occupancy
2,ACCCCGTG,0.108 normalized occupancy
3,CACGTTTA,0.0986 normalized occupancy
4,GCACGCTA,0.101 normalized occupancy
5,TGCCAGAA,0.0775 normalized occupancy
6,CGCCATCC,0.077 normalized occupancy
7,GTGTGGGA,0.0899 normalized occupancy
8,ACATCAGT,0.0736 normalized occupancy
9,ATCATGCA,0.0894 normalized occupancy
10,AACATGTA,0.0923 normalized occupancy
11,CGTGGGAA,0.089 normalized occupancy
12,CTAGAATA,0.0796 normalized occupancy
13,GCCACAGC,0.0723 normalized occupancy
14,AGGCACAC,0.0801 normalized occupancy
15,CATCACGC,0.0961 normalized occupancy
16,CAATGCGC,0.0788 normalized occupancy
17,CAACGTAA,0.0776 normalized occupancy
18,CACATGGG,0.166 normalized occupancy
19,CTAGCTCA,0.0759 normalized occupancy
20,AATGCGCG,0.0754 normalized occupancy
21,AGGCATTC,0.0762 normalized occupancy
22,CACGATGG,0.0884 normalized occupancy
23,TAGTTGGA,0.0742 normalized occupancy
24,GAGGAGAA,0.0783 normalized occupancy
25,GACGCATC,0.077 normalized occupancy

row,Sequence,binding signal
1,AGATACAC,0.0831 normalized occupancy
2,ACTTTTAT,0.0748 normalized occupancy
3,TCACGCGA,0.11 normalized occupancy
4,CGTATGAC,0.0817 normalized occupancy
5,GTAACACA,0.0828 normalized occupancy
6,AGATGCTG,0.078 normalized occupancy
7,GCGTGGCC,0.0977 normalized occupancy
8,ATCACGCG,0.132 normalized occupancy
9,AGTGCTGC,0.072 normalized occupancy
10,AATTTCTA,0.0767 normalized occupancy
11,GGTAGTCA,0.0743 normalized occupancy
12,CGACGTCA,0.0748 normalized occupancy
13,GAGACATA,0.0802 normalized occupancy
14,CACCACGA,0.082 normalized occupancy
15,CTGCACAA,0.0745 normalized occupancy
16,CCCATGCC,0.0969 normalized occupancy
17,AACACGCC,0.0909 normalized occupancy
18,GTTGCCCA,0.0762 normalized occupancy
19,CTGACCTC,0.0774 normalized occupancy
20,CAATGCGG,0.0873 normalized occupancy
21,CAGCGTGA,0.104 normalized occupancy
22,CGTGCGCC,0.0922 normalized occupancy
23,TCAACTAA,0.0725 normalized occupancy
24,CATGGTAG,0.0879 normalized occupancy
25,ATGCCCTG,0.0757 normalized occupancy

row,Sequence,binding signal
1,CACGCTTA,0.103 normalized occupancy
2,ACGCATAC,0.0842 normalized occupancy
3,AAGGCATT,0.0725 normalized occupancy
4,CCTCAACC,0.0752 normalized occupancy
5,GCGACTCA,0.0767 normalized occupancy
6,AAAGGTGT,0.0816 normalized occupancy
7,ATTGAGAG,0.0765 normalized occupancy
8,ACGTAGCC,0.0725 normalized occupancy
9,CCGGTGAG,0.0746 normalized occupancy
10,CCATGCCA,0.0875 normalized occupancy
11,CATGCGGG,0.121 normalized occupancy
12,AAGCATAT,0.0839 normalized occupancy
13,AACGCGAG,0.0764 normalized occupancy
14,CTACATGC,0.089 normalized occupancy
15,CACGTTGA,0.115 normalized occupancy
16,AATGCTAG,0.079 normalized occupancy
17,ATTTATGC,0.0838 normalized occupancy
18,CCACATAA,0.0799 normalized occupancy
19,AACAGGAT,0.0759 normalized occupancy
20,GTGCGTGA,0.0887 normalized occupancy
21,GAGAGCAC,0.0743 normalized occupancy
22,CACGTTGC,0.131 normalized occupancy
23,CCCATGGA,0.0846 normalized occupancy
24,AAATAGTT,0.0744 normalized occupancy
25,CGCATGGA,0.106 normalized occupancy

row,Sequence,binding signal
1,CTGTGGAC,0.0726 normalized occupancy
2,AATAACGT,0.0823 normalized occupancy
3,ATCATGTC,0.0895 normalized occupancy
4,CTTTGACC,0.0868 normalized occupancy
5,AGACTGTA,0.0748 normalized occupancy
6,CGCATGAG,0.0969 normalized occupancy
7,ATTTTAAC,0.0737 normalized occupancy
8,GTGTGTGA,0.0839 normalized occupancy
9,CCATGCAC,0.0969 normalized occupancy
10,ATGCCCCA,0.0786 normalized occupancy
11,AATGCATC,0.0763 normalized occupancy
12,CCGCATGA,0.113 normalized occupancy
13,AGGATGTA,0.0795 normalized occupancy
14,GAGTGGAC,0.0761 normalized occupancy
15,AACGCTTC,0.0768 normalized occupancy
16,GCTTCTTA,0.0746 normalized occupancy
17,GATGTGTA,0.0848 normalized occupancy
18,ATACATGG,0.0876 normalized occupancy
19,AACAAGAA,0.0753 normalized occupancy
20,ACCTCAAA,0.0749 normalized occupancy
21,ACATGTCA,0.0911 normalized occupancy
22,CACACATG,0.136 normalized occupancy
23,AACGTGGA,0.115 normalized occupancy
24,AATTCACA,0.0775 normalized occupancy
25,ACAGCTAT,0.0762 normalized occupancy

row,Sequence,binding signal
1,CCCATACG,0.0864 normalized occupancy
2,CGATTTCA,0.072 normalized occupancy
3,CCACATGC,0.163 normalized occupancy
4,AAACGTAT,0.0746 normalized occupancy
5,ACGCCTGC,0.0743 normalized occupancy
6,ACCGCATG,0.146 normalized occupancy
7,ATCGTGCA,0.0816 normalized occupancy
8,AAGAGGGC,0.0738 normalized occupancy
9,CACCCACC,0.0828 normalized occupancy
10,AAATGTGC,0.0962 normalized occupancy
11,CCGTGCAA,0.078 normalized occupancy
12,AAGTGTGC,0.0869 normalized occupancy
13,ATGCGCAC,0.0828 normalized occupancy
14,AGTCGTGA,0.0749 normalized occupancy
15,ACTATGCG,0.0817 normalized occupancy
16,ATCGTGTA,0.0829 normalized occupancy
17,GGGTCTAC,0.0725 normalized occupancy
18,GACCACCA,0.0803 normalized occupancy
19,CCACGCAG,0.0904 normalized occupancy
20,AATGTGGA,0.0903 normalized occupancy
21,GTAGTCCA,0.0722 normalized occupancy
22,CGTGGTAG,0.089 normalized occupancy
23,CGGTCTCA,0.0736 normalized occupancy
24,ATGCACGA,0.0913 normalized occupancy
25,AATGTGCC,0.0816 normalized occupancy

row,Sequence,binding signal
1,AGTACACA,0.0858 normalized occupancy
2,ACGTGGCC,0.094 normalized occupancy
3,GAACACAA,0.0743 normalized occupancy
4,ACGTGCTG,0.0935 normalized occupancy
5,AAACGTAC,0.074 normalized occupancy
6,GTGCTGAA,0.0776 normalized occupancy
7,ACCACGTC,0.0945 normalized occupancy
8,CATGCTTA,0.104 normalized occupancy
9,AGCATGAG,0.102 normalized occupancy
10,AGATGTTG,0.0819 normalized occupancy
11,CTCCCGCC,0.0726 normalized occupancy
12,ACCCCCCC,0.0963 normalized occupancy
13,CGCAAGAG,0.0757 normalized occupancy
14,CTACACAC,0.093 normalized occupancy
15,TATGCACA,0.0883 normalized occupancy
16,ACACATGA,0.107 normalized occupancy
17,GACGTGGA,0.087 normalized occupancy
18,ACGCATCA,0.0829 normalized occupancy
19,CAACGCGC,0.0787 normalized occupancy
20,AAGACAGG,0.0727 normalized occupancy
21,AAATGTAG,0.0793 normalized occupancy
22,GCCGTGGA,0.0736 normalized occupancy
23,GCCATGCC,0.0963 normalized occupancy
24,GCATGTAA,0.0836 normalized occupancy
25,CCATGCGC,0.121 normalized occupancy

row,Sequence,binding signal
1,AGGGGTGA,0.082 normalized occupancy
2,AGCATTTC,0.0792 normalized occupancy
3,CATTGGCG,0.0762 normalized occupancy
4,CACATTGC,0.0923 normalized occupancy
5,TCACTTAA,0.078 normalized occupancy
6,GACATGTA,0.0884 normalized occupancy
7,CCACACAC,0.0837 normalized occupancy
8,CATGTTCG,0.0882 normalized occupancy
9,GCGCACTA,0.0726 normalized occupancy
10,CTCTCCAC,0.0859 normalized occupancy
11,CAATGTGC,0.0924 normalized occupancy
12,AATTAGTG,0.0813 normalized occupancy
13,TACATCTA,0.0787 normalized occupancy
14,CCTGTGCG,0.0733 normalized occupancy
15,CGTCACTC,0.074 normalized occupancy
16,TACGCATA,0.0842 normalized occupancy
17,CACCATGG,0.0885 normalized occupancy
18,CACGCGTG,0.17 normalized occupancy
19,GCAATCTA,0.0722 normalized occupancy
20,TCCTAAGA,0.0773 normalized occupancy
21,ATACATGC,0.104 normalized occupancy
22,CATGCCAC,0.0989 normalized occupancy
23,CACGCATG,0.121 normalized occupancy
24,AAGCATGG,0.11 normalized occupancy
25,ATAGCGCC,0.0747 normalized occupancy

# From PMC4242493, “Sequence specificity incompletely defines the genome-wide occupancy of Myc”
